# Source: PubChem BioAssay (NCI)
# This is part of a sample that, as a whole, favours compounds with a hit. Of some 83,000 tested, about 20% had one in any assay.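 Cell lines were cultured in 96-well plates, exposed to a single compound concentration, and assessed for percent growth 48 hours later.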 A number with no mark means an inactive call. Calls of active or inactive are those of the source. The calls were made as follows: active = growth percent below 10; inactive = the rest.
# System: OVCAR-5 ovarian
# Experiment: NCI-60 one-dose screen, 48 h (100 = growth as untreated, 0 = no growth, -100 = all killed)
# Details: 10 µM unless noted
row,Structure (SMILES),growth
1,Cc1[nH]n(-c2cccc(Cl)c2)c(=O)c1/C=C1\C=c2ccccc2=CC1=O,16.9%
2,CC(C)(C)OC(=O)CN1CCc2c(sc3ncnc(N4CCN(c5ccc(F)cc5)CC4)c23)C1,82.8%
3,Cc1ccc2c(c1)sc1nc(-c3c[nH]c4ccccc34)c(Nc3ccccc3)n12,105%
4,Cn1c(C#N)ccc1-c1ccc(F)c(NC(=O)c2ccc(F)cc2)c1,85.4%
5,CCOC(=O)C1=C(CC(O)c2ccc(OC)cc2OC)NC(=O)NC1c1ccccc1 (stereo unspecified),88.7%
6,CCSc1ccnc(N)n1,104%
7,Cc1ccc(S(=O)(=O)c2nc(-c3ccccc3)oc2SCC(N)=O)cc1,86.9%
8,CN(C)c1ccc(/C=N\NC(=O)c2ccc3nc(-c4ccc(Cl)cc4)[nH]c3c2)cc1,89.2%
9,CCOC(=O)C1=C(c2ccccc2)N=C2N(c3ccccc3)N=C(C(C)=O)N2C1c1ccc(F)cc1 (stereo unspecified),102%
10,CN(C)Cc1ccc(NC(=O)c2cncc(C#Cc3cnc(N)c4ncccc34)c2)cc1C(F)(F)F,-84.8% (active)
11,CCN(CC)CCn1c2ccc(OC)cc2c2sc3cc(O)ccc3c(=O)c21,91%
12,Cc1cc(=O)oc2cc(Oc3nc(Br)cn4c(Br)cnc34)ccc12,101%
13,Nc1[nH]nc2nc(-c3ccccc3)n3c4ccccc4nc3c12,106%
14,O=[N+]([O-])c1ccccc1Sc1ccccc1[N+](=O)[O-],93.1%
15,CC1(C)N=C(N)N=C(N)N1c1ccc(S(=O)(=O)Nc2nccs2)cc1,91.9%
16,c1ccc(-c2ccc3c(c2)C2(CCNCC2)CN3)cc1,98.1%
17,CCOC(=O)/C=C1\S/C(=N\Nc2cc(=O)[nH]c3ccc(Br)cc23)N(c2ccccc2)C1=O,102%
18,COc1ccc(C2CC(n3ccnc3)c3cc(OC)c(OC)c(OC)c32)cc1O (stereo unspecified),107%
19,COC(=O)c1c2c(c[n+]([O-])c1C)C(=O)C=C(NCc1ccccc1)C2=O,-90% (active)
20,COc1ccc2c(c1)c(-c1nc(-c3ccc4ccccc4c3)cs1)cn2C,91.6%
21,Cc1ccc2c(c1)nc(C)n2-c1ncnc2c1CC(C)c1cc(O)ccc1N2C (stereo unspecified),89%
22,Cc1cc(N2CCN(CC(=O)Nc3ccc4c(ccn4Cc4ccccc4)c3)CC2)nc(N2CCOCC2)n1,97.9%
23,COCCn1cc(-c2csc(-c3c[nH]c4ccc(F)cc34)n2)c2cccnc21,60.9%
24,Cc1ccc(C(=O)c2ccc(CC(=O)N/N=C/c3cccc(O)c3O)n2C)cc1,72.6%
25,CC[C@@H](C(=O)[C@@H](C)[C@@H](O)[C@H](C)[C@@H]1O[C@@H]([C@@H](CC)C(=O)ONC(=O)c2ccccc2O)CC[C@@H]1C)C1O[C@]2(C=CC(=O)[C@]3(CC[C@@](C)([C@H]4CC[C@](O)(CC)[C@H](C)O4)O3)O2)[C@H](C)C[C@@H]1C (stereo partly specified),47%
26,COc1cc(-c2nccc3[nH]c(-c4cccc5[nH]ccc45)nc23)cc(OC)c1OC,73.8%
27,CC(C)Cc1nc(Nc2ccccc2)[nH]c(=O)c1C#N,84.9%

# System: OVCAR-4 ovarian
# Experiment: as above
# Details: 10 µM unless noted
row,Structure (SMILES),growth
1,O=C(Nc1cccnc1Nc1ccc(Cl)cc1)c1cn(Cc2cccc(Oc3ccccc3)c2)nn1,83.9%
2,C1CCC(N2CN3c4nonc4N4CN(C5CCCCC5)CN5c6nonc6N(C2)C3C45)CC1 (stereo unspecified),88.9%
3,N#Cc1c(-c2ccc(Br)cc2)nc2c(N=Nc3ccc(S(N)(=O)=O)cc3)c(N)nn2c1N,61.2%
4,COc1cc(/C=C/C(=O)c2cc(OC)c(OC)c(OC)c2)ccc1Oc1nc2c(c(=O)n(C)c(=O)n2C)n1C,19.1%
5,CC1(/C=C/c2ccc(-c3ccccc3)cc2)CCn2cnc3ncnc(c32)N1O (stereo unspecified),36.6%
6,CCCc1cc(=O)oc2c(C(=O)CC(C)C)c(O)c(CC=C(C)C)c(O)c12,30.5%
7,CS(=O)(=O)Nc1cc(-c2ccc3ncnc(Nc4ccc(OCc5ccccn5)c(Cl)c4)c3c2)cnc1Cl,20.9%
8,CCN1CCN(CCNc2nccc(-c3c(-c4ccc(F)c(O)c4)nc4occn34)n2)S1(=O)=O,19.8%
9,COc1ccc(C2[C@@H](Cl)C(=O)N2c2cc(OC)c(OC)c(OC)c2)cc1Cl (stereo partly specified),56%
10,CN1CCN(Cc2ccc(NC(=O)c3cncc(C#Cc4cnc(N)cc4C#N)c3)cc2C(F)(F)F)CC1,23.2%
11,CN(C)c1ccc([C@@H](C(=O)Nc2cccc([N+](=O)[O-])c2)N(C(=O)c2cc3ccccc3[nH]2)c2cccc([N+](=O)[O-])c2)cc1,99.4%
12,c1cc(OCCN2CCCCC2)ccc1CNc1ccc2nc(CCC3CCCCC3)[nH]c2c1,49.5%
13,Cc1[nH]n(-c2cccc(Cl)c2)c(=O)c1/C=C1\C=c2ccccc2=CC1=O,-62.5% (active)
14,CC(C)(C)OC(=O)CN1CCc2c(sc3ncnc(N4CCN(c5ccc(F)cc5)CC4)c23)C1,85.5%
15,Cc1ccc2c(c1)sc1nc(-c3c[nH]c4ccccc34)c(Nc3ccccc3)n12,95.8%
16,Cn1c(C#N)ccc1-c1ccc(F)c(NC(=O)c2ccc(F)cc2)c1,85%
17,CCOC(=O)C1=C(CC(O)c2ccc(OC)cc2OC)NC(=O)NC1c1ccccc1 (stereo unspecified),106%
18,CCSc1ccnc(N)n1,111%
19,Cc1ccc(S(=O)(=O)c2nc(-c3ccccc3)oc2SCC(N)=O)cc1,99.6%
20,CN(C)c1ccc(/C=N\NC(=O)c2ccc3nc(-c4ccc(Cl)cc4)[nH]c3c2)cc1,36.4%

row,Structure (SMILES),growth
1,CCOC(=O)C1=C(c2ccccc2)N=C2N(c3ccccc3)N=C(C(C)=O)N2C1c1ccc(F)cc1 (stereo unspecified),97.9%
2,CN(C)Cc1ccc(NC(=O)c2cncc(C#Cc3cnc(N)c4ncccc34)c2)cc1C(F)(F)F,-60.1% (active)
3,CCN(CC)CCn1c2ccc(OC)cc2c2sc3cc(O)ccc3c(=O)c21,50.7%
4,Cc1cc(=O)oc2cc(Oc3nc(Br)cn4c(Br)cnc34)ccc12,45.5%
5,Nc1[nH]nc2nc(-c3ccccc3)n3c4ccccc4nc3c12,101%
6,O=[N+]([O-])c1ccccc1Sc1ccccc1[N+](=O)[O-],95.9%
7,CC1(C)N=C(N)N=C(N)N1c1ccc(S(=O)(=O)Nc2nccs2)cc1,104%
8,c1ccc(-c2ccc3c(c2)C2(CCNCC2)CN3)cc1,91.5%
9,CCOC(=O)/C=C1\S/C(=N\Nc2cc(=O)[nH]c3ccc(Br)cc23)N(c2ccccc2)C1=O,58%
10,COc1ccc(C2CC(n3ccnc3)c3cc(OC)c(OC)c(OC)c32)cc1O (stereo unspecified),100%
11,COC(=O)c1c2c(c[n+]([O-])c1C)C(=O)C=C(NCc1ccccc1)C2=O,-98.8% (active)
12,COc1ccc2c(c1)c(-c1nc(-c3ccc4ccccc4c3)cs1)cn2C,94.3%
13,Cc1ccc2c(c1)nc(C)n2-c1ncnc2c1CC(C)c1cc(O)ccc1N2C (stereo unspecified),67.5%
14,Cc1cc(N2CCN(CC(=O)Nc3ccc4c(ccn4Cc4ccccc4)c3)CC2)nc(N2CCOCC2)n1,84.4%
15,COCCn1cc(-c2csc(-c3c[nH]c4ccc(F)cc34)n2)c2cccnc21,37.6%
16,Cc1ccc(C(=O)c2ccc(CC(=O)N/N=C/c3cccc(O)c3O)n2C)cc1,29.1%
17,CC[C@@H](C(=O)[C@@H](C)[C@@H](O)[C@H](C)[C@@H]1O[C@@H]([C@@H](CC)C(=O)ONC(=O)c2ccccc2O)CC[C@@H]1C)C1O[C@]2(C=CC(=O)[C@]3(CC[C@@](C)([C@H]4CC[C@](O)(CC)[C@H](C)O4)O3)O2)[C@H](C)C[C@@H]1C (stereo partly specified),53.3%
18,COc1cc(-c2nccc3[nH]c(-c4cccc5[nH]ccc45)nc23)cc(OC)c1OC,47.5%
19,CC(C)Cc1nc(Nc2ccccc2)[nH]c(=O)c1C#N,36.8%
